In all, about 5,500 compounds went through this assay and about 2,000 (36%) were called active. About 18% were inconclusive and are not listed. Rule as the data show it: active = normalized growth mostly below about 0.91 (no sharp cut-off); inconclusive = no clear call, values can overlap the other calls; inactive = mostly above about 0.92. The list shows a part of the results.
Experiment: chemical genetic growth profiling, strain panel (AID 1159580);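 also: tested at 20 µM; growth read once vehicle control cultures reached saturation at 30 °C; 1 = growth at the plate median or of vehicle wells; lower values mean less growth of the strain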
Conditions: S. cerevisiae deletion strains, growth OD

Measured: normalized growth

N#Cc1c(N)sc2c1CCCCC2
inactive: locus YAL013W, strain DEP1, hits give low values 0.959 | locus YBR229C, strain ROT2, hits give low values 0.951 | locus YCL061C, strain MRC1, hits give low values 0.945 | locus YDL101C, strain DUN1, hits give low values 0.971 | locus YDR150W, strain NUM1, hits give low values 1.02 | locus YGR078C, strain PAC10, hits give low values 0.961 | locus YHR087W, strain rtc3, hits give low values 0.975 | locus YJL187C, strain SWE1, hits give low values 0.963 | locus YJR043C, strain POL32, hits give low values 0.992 | locus YJR075W, strain HOC1, hits give low values 0.945 | locus YLR039C, strain RIC1, hits give low values 0.96 | locus YLR058C, strain SHM2 (second series), hits give low values 0.956 | locus YLR262C, strain YPT6, hits give low values 0.955 | locus YML094W, strain GIM5, hits give low values 0.878 | locus YMR219W, strain ESC1, hits give low values 0.95 | locus YMR263W, strain SAP30, hits give low values 0.984 | locus YNL153C, strain GIM3, hits give low values 0.953 | locus YNL298W, strain CLA4 (second series), hits give low values 0.944 | locus YNL322C, strain KRE1, hits give low values 0.964 | locus YNR030W, strain Alg12, hits give low values 0.895 | locus YPL055C, strain LGE1, hits give low values 0.97
active: locus YEL061C, strain CIN8, hits give low values 0.903 | locus YHR030C, strain SLT2, hits give low values 0.616 | locus YKL190W, strain CNB1, hits give low values 0.927 | locus YLR085C, strain ARP6, hits give low values 0.714 | locus YMR307W, strain GAS1, hits give low values 0.662 | locus YPL241C, strain CIN2, hits give low values 0.846 | locus YPR135W, strain CTF4, hits give low values 0.498
